Test results published in publication PMC5540273 (PLoS ONE, 2017).

tested on: NEK5; conditions: concentration: 1 μM, replicates: in singlicate; n = 1
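Note: KINOMEscan kinase panel screen.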

Row | Structure (SMILES) | %Inh [%]
1 | O=C(O)C(F)(F)F.O=C(O)C(F)(F)F.O=c1[nH]ccc2nc(N[C@@H]3CCCNC3)nc(Nc3ccc(S(=O)(=O)N4CCOCC4)cc3)c12 [GSK2177277] | 51
2 | COc1cc(Nc2nccc(N3CCC(NC(=O)c4cc5ccccc5s4)C3)n2)cc(OC)c1OC (stereo not shown) [GSK1379760] | 99.5
3 | CN1CCN(Cc2cccc(-c3ccc4c(Nc5ccc(Oc6ccccc6)cc5)ccnc4c3)c2)CC1 [GW578342] | 0
4 | Fc1ccc(-c2ncn(C3CCNCC3)c2-c2ccnc(Oc3ccc(-c4ccccc4)cc3)n2)cc1 [SB-245391] | 4
5 | Cc1ccc(S(=O)(=O)Nc2ccc(Nc3nccc(Nc4cccc5[nH]ncc45)n3)cc2)cc1 [GSK581271] | 5
6 | COC(=O)Nc1nc2ccc(Oc3ccc(NC(=O)Nc4cc(C(F)(F)F)ccc4F)cc3)cc2n1C.Cl [GW692089] | 0
7 | O=C(Nc1n[nH]c2nc(-c3ccc(O)cc3)ccc12)C1CC1 [SB-710363] | 0
8 | CNC(=O)c1ccccc1Nc1nc(Nc2ccc(N3CCOCC3)cc2)ncc1Cl.Cl [GSK1576028] | 100
9 | Cl.NC(=O)c1cccc(Nc2nccc(Nc3ccc(Oc4c(Cl)cccc4Cl)c(Cl)c3)n2)c1 [GW659009] | 26
10 | COc1cc(Nc2nccc(-c3c(-c4cccc(NC(=O)c5c(F)cccc5F)c4)nn4ccccc34)n2)cc(OC)c1OC [GSK323521] | 22
11 | Cn1cc(-c2ccc3c(c2)CCN3C(=O)Cc2cccc(F)c2)c2c(N)ncnc21 [GSK2603358] | 28
12 | Cc1cccc(Nc2nc(N[C@H]3CCNC3)ncc2C(N)=O)c1.Cl [GSK2197149] | 8
13 | c1ccc(-c2n[nH]cc2Nc2ccnc3ccccc23)nc1 [GW694077] | 6
14 | CN(C)Cc1ccc(-c2ccc3c(Nc4ccc(Oc5ccccn5)cc4)ccnc3c2)o1 [GW567148] | 0
15 | CCS(=O)(=O)c1ccc(OC)c(Nc2nccc(-c3c(-c4cccc(NC(=O)c5c(F)cccc5F)c4)nn4ncccc34)n2)c1 [GSK326180] | 15
16 | COc1cccc(C2=C(Nc3ccc(Cl)c(C(=O)O)c3)C(=O)NC2=O)c1 [SB-390769] | 3
17 | COc1cccc(NC(=O)NC2CCN(c3ccnc(Nc4cc(OC)c(OC)c(OC)c4)n3)C2)c1 (stereo not shown) [GSK1379763] | 100
18 | Cc1ccc(C)c(NC(=O)NC2CCN(c3ccnc(Nc4ccc(F)cc4)n3)C2)c1 (stereo not shown) [GSK1379720] | 4
19 | Cc1ccc(F)c(C(=O)Nc2cccc(-c3nn4ccccc4c3-c3ccnc(Nc4cccc(F)c4)n3)c2)c1F [GSK361061] | 12

Row | Structure (SMILES) | %Inh [%]
20 | Cc1occc1-c1ncc(OC[C@@H](N)Cc2c[nH]c3ccccc23)cc1-c1ccc2[nH]nc(C)c2c1.O=C(O)C(F)(F)F [GSK682037] | 24
21 | COc1ccc(Nc2nccc(N3CCC(NC(=O)Nc4cccc(OC)c4)C3)n2)cc1 (stereo not shown) [GSK1379742] | 3
22 | CC(=O)N1CCN(c2ccc(Nc3nccc(-c4sc(C(C)C)nc4-c4cccc(NS(=O)(=O)c5cccc(Cl)c5)c4)n3)cn2)CC1 [GSK1660437] | 2
23 | Nc1ncnc2c1nc(-c1ccccc1)n2-c1ccccc1 [SKF-97293] | 0
24 | O=C(NC1CCN(c2ccnc(Nc3ccc(F)cc3)n2)C1)c1cc2ccccc2s1 (stereo not shown) [GSK1379716] | 13
25 | COc1cccc(C(=O)Nc2cccc(Oc3ccc4nc(NC(=O)C5CC5)cn4n3)c2)c1 | 23
26 | Cl.Cl.NCC(C(=O)Nc1cc(Br)c(-c2ccnc3[nH]ccc23)s1)c1ccccc1 (stereo not shown) [GSK1269851] | 0
27 | Cn1cc(-c2ccc3c(c2)CCN3C(=O)Cc2cccc(Cl)c2)c2c(N)ncnc21 [GSK2606590] | 32
28 | COc1cc(Nc2ncc3c(C)nc(-c4cc5ccccc5[nH]4)n3n2)cc(OC)c1OC [GW869516] | 99
29 | O=C(Nc1cccc(-c2nn3ccccc3c2-c2ccnc(Nc3cccc(F)c3)n2)c1)c1c(F)ccc(F)c1Cl [GSK357952] | 0
30 | C[C@@H](Oc1cc(-n2cnc3cc(-c4ccnc(NCCS(C)(=O)=O)c4)ccc32)sc1C(N)=O)c1ccccc1Cl [GSK907232] | 89
31 | COc1cccc(-c2ccc3c(NC(=O)C4CC4)n[nH]c3n2)c1 [SB-710903] | 6
32 | Cc1ccc(C(=O)N2CC[C@@H](O)C2)cc1-n1c(C)cc(OCc2ccc(F)cc2F)c(Br)c1=O | 0
33 | Cl.c1ccc(-c2ccc3c(Nc4ccc5[nH]ccc5c4)ccnc3c2)nc1 [GW440138] | 0
34 | CCc1ccc(-c2ccc3c(c2)-c2c(cnn2C)S(=O)(=O)N3C)cc1 | 0
35 | COc1ccc(Nc2nccc(NCCNC(=O)c3cc4ccccc4s3)n2)cc1 [GSK1379896] | 13
36 | Nc1ncc(-c2ccc3nccc(-c4ccncc4)c3c2)cc1S(=O)(=O)N1CCOCC1 [GSK1627798] | 0
37 | O=C(Nc1n[nH]c2cc(-c3ccoc3)ccc12)C1CC1 [SB-738481] | 0
